From PubChem BioAssay
Most compounds without a hit are left out; they make up all but 21% or so of the library.
IL1B secr inh = blocks inflammasome-driven IL-1 beta release; THP-1 LPS/ATP IL-1B secretion, AlphaLISA, 16 h; active compounds read low; activity change, % at 57.5 µM; 360,000 tested, 4.7% active; in the data active means activity change below about -50%; inconclusive means mostly about -30% to -49%
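THP-1 cells pretreated 1 hr with compounds (up to 57.5 uM final), then stimulated with LPS (250 ng/mL final) plus ATP (1.25 mM final); secreted IL-1B measured by AlphaLISA after 16 hr, decreased signal indicating inhibition.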
DRD3 antagonist = antagonists of human D3 dopamine receptor | P35462 | D3R cells, DiscoveRx beta-arrestin luminescence, antagonist mode; active compounds read low | max response, negative = inhibition, % | 360,000 tested, 2.5% active | AID 652054; in the data active means max response below about -50%; inconclusive means no clear call, values can overlap the other calls
Target sequence (P35462 whole entry, looked up): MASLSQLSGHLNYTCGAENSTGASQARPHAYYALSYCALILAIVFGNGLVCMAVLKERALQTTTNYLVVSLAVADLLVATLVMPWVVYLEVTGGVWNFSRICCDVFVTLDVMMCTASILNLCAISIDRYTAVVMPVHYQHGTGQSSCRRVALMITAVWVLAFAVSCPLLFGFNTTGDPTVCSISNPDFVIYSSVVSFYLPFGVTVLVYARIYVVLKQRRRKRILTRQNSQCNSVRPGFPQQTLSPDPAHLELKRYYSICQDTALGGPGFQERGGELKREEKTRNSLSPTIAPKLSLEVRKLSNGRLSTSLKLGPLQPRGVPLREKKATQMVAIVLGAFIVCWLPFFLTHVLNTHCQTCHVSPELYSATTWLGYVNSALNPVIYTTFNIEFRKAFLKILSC
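Cells expressing the human receptor were seeded at 1500 cells/well, incubated overnight at 37 degrees C in 5% CO2, then exposed to library compounds with dopamine controls for 90 minutes at 37 degrees C before luminescent detection.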
TDP1 cell noCPT = qHTS for Inhibitors of human tyrosyl-DNA phosphodiesterase 1 (TDP1): qHTS in cells in absence of CPT | DT40 Tdp1-/- hTDP1 cells, no CPT, ATP luminescence, 48 h | Potency, µM (top dose mostly 46.2 µM), usual class: inhibitors | 420,000 tested, 15% active | AID 686978, 2013; further: nearly all actives have a fitted effect of over 55% in size
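No-CPT arm: Tdp1-/-;hTDP1 DT40 cells (400/well) plus compounds, incubated ≥48 hr at 37 °C. Readout CellTiter-Glo luminescence.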
ClpP mod = qHTS Assay for Activators of ClpP | ATP-dependent Clp protease proteolytic subunit (Bacillus subtilis (strain 168)), P80244 | purified B. subtilis ClpP, FRET peptide cleavage, 20 min | Potency, µM (doses to about 57.5 µM) | 340,000 tested, 1.9% active | AID 651965, 2013; active means well fitted falling curve with a large enough effect; inconclusive means small, poorly fitted or top-dose-only effect; inactive means no such curve, though single readings can be large or run the other way; further: the source files actives as falling curves though it sought activators and does not explain the sign; nearly all actives have a fitted effect of over 65% in size
Target sequence (P80244 whole entry, looked up): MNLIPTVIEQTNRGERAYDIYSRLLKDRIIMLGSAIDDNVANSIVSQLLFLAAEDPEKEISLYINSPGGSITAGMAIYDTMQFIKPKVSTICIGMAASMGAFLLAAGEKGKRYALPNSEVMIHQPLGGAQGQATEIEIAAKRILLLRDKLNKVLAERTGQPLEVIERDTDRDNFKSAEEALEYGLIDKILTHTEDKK
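Buffer: 100 mM Tris/HCl pH8, 100 mM KCl, 0.05% low protease BSA, 2.5% glycerol, 0.01% Tween-20. ClpP 10 microg/mL final; 20 min RT; delta FRET normalized to ADEP and DMSO controls.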
D3 ag = activates the human D3 dopamine receptor; AID 652048; 410,000 tested, 0.58% active; max activation, %; P35462; D3R DiscoveRx beta-arrestin cells, luminescence, 90 min; in the data active means max activation above about 30%
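Agonist mode: compounds and dopamine controls were applied to plated cells for 90 min at 37 degrees C after an overnight attachment at 1500 cells/well. Luminescent read-out followed 30 - 60 minutes at room temperature with DiscoveRx detection reagent.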
DT40 TDP1 CPT = growth inhibition of DT40 Tdp1-/-;hTDP1 cells with camptothecin (screen for TDP1 inhibitors). 420,000 tested, 12% active. Potency, µM (highest dose often 46.2 µM), hits mostly inhibitors. AID 686979. chicken DT40 Tdp1-/-;hTDP1 cells + 20 nM CPT, ATP luminescence, 48 h; further: nearly all actives have a fitted effect of over 55% in size
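Cell growth measured by CellTiter-Glo luminescence after a minimum 48 h, 37 C compound exposure with 20 nM CPT in Tdp1-knockout DT40 cells stably expressing hTDP1, seeded 400/well; qHTS titration format.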
A number is an active result; i = inactive; ? = inconclusive; nt = no result shown; [ ] = dose if it differs, or a comment. Unless noted, the call rests on the fitted dose curve; in most records, active means well fitted inhibition curve with a large enough effect; inconclusive means small, poorly fitted or top-dose-only effect; inactive means flat fitted curve, though single readings scatter.

SMILES | IL1B secr inh | DRD3 antagonist | TDP1 cell noCPT | ClpP mod | D3 ag | DT40 TDP1 CPT
CC(/C=N/NC(=O)Cn1cnc2ccccc21)=C\c1ccccc1 | i | i | ? | i | i | 23µM
COc1ccccc1Cn1c(=O)c2ccccc2n2c(SCc3csc(C)n3)nnc12 | -55 | i | ? | i | i | ?
Cc1ccc([C@H]2C[C@@H](n3cc(-c4ccc(F)cc4)nn3)[C@H](O)CN2Cc2cccs2)cc1 | i | i | ? | i | i | i
NC(=O)c1cccn1Cc1cccc(Cl)c1 | i | i | ? | i | i | 21µM
O=c1[nH]c(=O)c2nc3c4ccccc4c4ccccc4c3nc2[nH]1 | i | i | 5.2µM | nt | i | 8.2µM
O=C(CN1CCC(NC(=O)Nc2ccc(F)cc2)CC1)Nc1ccccc1[N+](=O)[O-] | i | i | 21µM | nt | i | ?
Cc1cc([N+](=O)[O-])ccc1NC(=O)CSc1nccn1C | nt | nt | nt | i | i | nt
COc1cccc(-c2nc(S(=O)(=O)c3ccc(C)cc3)c(N3CCCCC3)o2)c1 | nt | nt | 18µM | i | i | 21µM
COc1ccc(CN2C(=O)C(C)N(C(=O)c3c(F)cccc3F)c3ccccc32)cc1 (configuration not stated) | i | i | 8.2µM | i | i | 13µM
Nc1ccccc1-c1ccc(Cl)cc1 | i | i | i | i | i | i
Cc1nnc(Sc2nc3c(c(=O)[nH]c(=O)n3C)n2CCc2ccccc2)s1 | i | i | i | i | i | i
Cc1ccc(NC(=S)N=Nc2c(O)n(C)c3ccc(S(=O)(=O)N4CCOCC4)cc23)cc1 | i | i | 2.59µM | i | i | 2.59µM
CCOc1ccc(/C=N/NC(=O)CC(=O)Nc2ccc(Cl)c(Cl)c2)cc1 | i | i | i | i | i | i
O=C(COc1ccc(Nc2ccccc2)cc1)Nc1ccncc1 | ? | i | 16µM | nt | i | ?
CCN(CC(=O)Nc1cc(Cl)ccc1C)C(=O)C1CC(=O)N(Cc2ccccc2)C1 (configuration not stated) | i | i | i | nt | i | ?
O=[N+]([O-])c1ccc(Oc2ccc(S(=O)(=O)Nc3ccccc3)cc2)cc1 | -72.2 | i | 10.3µM | i | i | ?
CCCCOc1ccc(NC(=O)CCSc2nccn2C)cc1 | i | i | ? | i | i | i
COc1cccc(CN(C)C(=O)c2cc(COc3ccc(-n4cncn4)cc3)on2)c1 | i | i | 18.4µM | i | i | 20.6µM
COc1cc(C(=O)Nc2ccc(N3CCN(C(=O)c4ccc(C)cc4)CC3)cc2)cc(OC)c1OC | i | i | 15µM | i | i | 21µM
COc1ccc(NC(=O)N2CC3(CCN(C(=O)c4cc(C(F)(F)F)cc(C(F)(F)F)c4)CC3)C2)cc1 | nt | nt | i | nt | nt | i
COc1cccc(N=Nc2ccc3cccnc3c2O)c1 | i | -139 | 1.2µM | i | i | 0.58µM
COC(=O)c1c(NC(=O)c2ccc(OC)cc2OC)sc2c1CCCCC2 | nt | nt | ? | i | i | ?
COc1ccc(OC)c(NC(=O)c2cnn(-c3ccc(C)cc3)c2C2CCNCC2)c1 | nt | nt | 25.9µM | i | i | 20.6µM
Cc1ccc(S(=O)(=O)N2CCN(C(=O)c3ccnn3C)CC2)cc1C | i | i | i | i | i | i
CCC(=O)N1CCc2cc(Br)cc(S(=O)(=O)N3CCCCC3CC)c21 (configuration not stated) | i | i | 21µM | i | i | ?
SMILES | IL1B secr inh | DRD3 antagonist | TDP1 cell noCPT | ClpP mod | D3 ag | DT40 TDP1 CPT
COc1cccc(OCC(O)CN2CCN(c3ccccc3)CC2)c1 (configuration not stated) | i | ? | i | i | 31 | i
O=C(Cc1csc(Nc2nc(=S)[nH]c3ccccc23)n1)NCc1ccc(Cl)cc1 | i | i | ? | i | i | ?
COc1ccc2nc(SCC(=O)N3CCCCC3)c(C#N)cc2c1 | i | i | ? | nt | i | i
Cc1ccc(NS(=O)(=O)c2ccc(NC(=O)C3CC3)cc2)cc1C | i | i | ? | i | i | 18µM
O=C(c1ccc2c(c1)[nH]c(=S)n1c3ccccc3nc21)N1CCN(c2ncccn2)CC1 | i | i | ? | i | i | 21µM
Cc1ccc(Nc2c(-c3ccsc3)nc3c(C)cccn23)cc1 | nt | nt | ? | i | i | ?
C/C(=N\NC(=O)c1nc2ccccn2c1C)c1ccc2c(c1)OCO2 | i | i | i | i | i | i
CC(C)c1ccc(S(=O)(=O)N2CCN(C(=O)c3ccncc3)CC2)cc1 | i | i | ? | i | i | i
COCCCNC(=S)NNC(=O)c1cc(-c2ccncc2)nc2ccccc12 | i | i | i | i | i | i
Cc1ccc(-c2nc(SCC(=O)Nc3cc(C)on3)c3c(=O)n(C)c(=O)n(C)c3n2)cc1 | i | i | 15µM | i | i | 12µM
CCC1CCCCN1C(=O)CSc1nc(-c2ccc(OC)c(OC)c2)cc(C(F)(F)F)n1 (configuration not stated) | nt | nt | 23.1µM | i | i | ?
CCOC(=O)/C(C#N)=C/Nc1ccccc1OC | ? | i | i | i | i | i
COc1cc(NC(=O)c2ccccc2)ccc1NC(=O)c1cc2ccccc2o1 | i | i | ? | ? | i | ?
Cc1cc(C)cc(OCc2cc(=O)n3cc(C)sc3n2)c1 | nt | nt | i | i | i | i
CCCn1nc(C(=O)Nc2ccc3nc(N4CCOCC4)sc3c2)ccc1=O | i | i | 10.3µM | i | i | 9.2µM
CCOc1ccc(-c2cc3nc(C4CCN(C(=O)OC(C)(C)C)CC4)c(C(=O)Nc4ccc(C)cc4C)cn3n2)cc1 | nt | nt | 21µM | i | i | 18µM
COC(=O)c1cc(Cl)ccc1NCC(N)c1ccccc1 (configuration not stated) | ? | i | ? | i | i | 18.4µM
CCc1cc2c(C)ccc(C)c2nc1SCC(=O)Nc1c(C)[nH]c(=O)[nH]c1=O | i | i | ? | i | i | 21µM
N#CC[C@H](c1ccccc1)N1CCN(Cc2ccccc2)CCC1=O | i | i | i | i | 34.3 | i
Cc1ccccc1C(=O)NCc1nc2cccnc2n1Cc1ccccc1 | nt | nt | ? | i | i | ?
Cc1ccccc1C(=O)Nc1cccc(-c2ccc3nncn3n2)c1 | i | i | 20.6µM | nt | i | 23.1µM
CCOC(=O)c1c(NC(=O)CSc2cn(CCNC(=O)c3ccc(OC)cc3)c3ccccc23)sc2c1CCC2 | nt | nt | i | i | i | ?
Cc1cc(-c2csc3ncnc(N4CCN(C)CC4)c23)cc(C)c1C | i | i | ? | nt | i | i
CC(C)(C)[C@H]1COC(=O)[C@@H](Cc2ccc(F)cc2)C/C=C\C[C@@H](CC(=O)N[C@@H](CO)Cc2ccccc2)C(=O)N1 | i | i | 18.4µM | i | i | ?
